Our source for the growth values is PubChem BioAssay (NCI).

Test systems include NCI-H23 lung; NCI-H226 lung; NCI-H322M lung; HOP-62 NSCLC; NCI-H460 lung; HOP-92 NSCLC; NCI-H522 lung; A549/ATCC NSCLC; 786-0 renal; COLO 205 colon; DU-145 prostate; K-562 leukemia; MALME-3M melanoma; MDA-MB-231 breast; RXF 393 renal; SF-268 CNS; SF-295 CNS; SF-539 CNS; UACC-257 melanoma; M14 melanoma.
Experiment in all cases: NCI-60 one-dose screen, 48 h (100 = growth as untreated, 0 = no growth, -100 = all killed)
Common to all, as to details: 10 µM

SMILES strings stand for the structures. Compounds without any hit were thinned out: in the full panel of roughly 83,000, 20% have a hit.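 Negative percent growth values reflect cell death: -40 means 40% of the cells present at the start died, and -100 means all died.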 A number with no mark means an inactive call. Activity calls are given as the source filed them. How the source made its calls: active means growth percent below 10; inactive means the rest.

As to `COc1ccccc1[As]=[As]c1ccccc1OC` (stereo unspecified), the growth is -86.8% (active) in the assay on NCI-H23 lung; -93.5% (active) in the assay on NCI-H226 lung; -80.8% (active) in the assay with NCI-H322M lung; -94.8% (active) with HOP-62 NSCLC; -42.6% (active) in the assay on NCI-H460 lung; -85.1% (active) in the assay with HOP-92 NSCLC. For the same molecule, the growth in the assay on NCI-H522 lung is -80.6% (active); with A549/ATCC NSCLC it was -88.1% (active); in the assay with 786-0 renal it was -94.7% (active); in the assay on COLO 205 colon it was -93.1% (active); in the assay on DU-145 prostate, -89.9% (active); with K-562 leukemia, 8.02% (active). Also, the growth was -72.8% (active) with MALME-3M melanoma; -83.2% (active) in the assay on MDA-MB-231 breast; -99.5% (active) in the assay on RXF 393 renal; -82.9% (active) in the assay on SF-268 CNS; -86.4% (active) in the assay with SF-295 CNS; -91.4% (active) in the assay on SF-539 CNS. The growth was -95.5% (active) in the assay on UACC-257 melanoma and -81.4% (active) with M14 melanoma.
`COc1cc2c(c(OC)c1OC)-c1ccc(O)c(=O)cc1[C@@H](NC(C)=O)CC2`: the growth in the assay on NCI-H23 lung is 65.1%; with NCI-H226 lung it was 68.9%; in the assay on NCI-H322M lung, 57.5%; in the assay with HOP-62 NSCLC, 28.9%; in the assay on NCI-H460 lung it was 24.6%; in the assay with A549/ATCC NSCLC it was 31.9%. Besides, the growth in the assay on 786-0 renal was 68.9%; in the assay with COLO 205 colon, 72.6%; in the assay on DU-145 prostate it was 61.5%; in the assay on K-562 leukemia, 46.8%; in the assay with MALME-3M melanoma it was 79.8%; in the assay with MDA-MB-231 breast it was 72.2%. Further, the growth with RXF 393 renal is 59.7%; in the assay on SF-268 CNS, 47.5%; in the assay with SF-539 CNS, 51.5%; in the assay with UACC-257 melanoma it was 75.7%; with M14 melanoma it was 52.7%.
As to `CC(C)(C)OOC(=O)/C=C\C(=O)OOC(C)(C)C`, the growth with NCI-H23 lung is 103%; in the assay on NCI-H226 lung it was 102%; with HOP-62 NSCLC, 97.7%; with NCI-H460 lung, 109%; in the assay with HOP-92 NSCLC it was 88.3%; with NCI-H522 lung, 107%. Also, the growth was 110% in the assay with A549/ATCC NSCLC; 108% in the assay on 786-0 renal; 110% in the assay on COLO 205 colon; 112% with DU-145 prostate; 104% with K-562 leukemia; 141% in the assay on MALME-3M melanoma. For the same molecule, the growth was 97.5% in the assay on MDA-MB-231 breast; 105% in the assay with RXF 393 renal; 93.8% with SF-268 CNS; 138% in the assay with SF-295 CNS; 93.8% with SF-539 CNS; 99.4% in the assay with UACC-257 melanoma.
`Oc1c(Cl)cc(Cl)c2ccccc12.[Cu+2]`: the growth with NCI-H23 lung was 91.4%; with NCI-H322M lung, 92.1%; with HOP-62 NSCLC, 108%; in the assay on NCI-H460 lung, 99.4%; with HOP-92 NSCLC, 104%; in the assay with NCI-H522 lung, 71.2%. Moreover, the growth in the assay on A549/ATCC NSCLC was 111%; in the assay with 786-0 renal, 116%; in the assay with COLO 205 colon, 102%; with DU-145 prostate, 106%; in the assay with K-562 leukemia, 69%; with MALME-3M melanoma, 96.3%. For the same molecule, the growth was 81.4% with MDA-MB-231 breast; 103% in the assay with RXF 393 renal; 109% in the assay with SF-268 CNS; 108% in the assay with SF-539 CNS; 113% in the assay on UACC-257 melanoma; 97.9% in the assay on M14 melanoma.
On to `Oc1c(I)cc(I)cc1I`, for which the growth with NCI-H226 lung was 98.6%; in the assay on NCI-H322M lung, 110%; in the assay with HOP-62 NSCLC it was 103%; in the assay on NCI-H460 lung, 105%; in the assay with HOP-92 NSCLC, 106%; in the assay on A549/ATCC NSCLC, 106%. In addition, the growth in the assay on COLO 205 colon is 116%; with DU-145 prostate, 114%; in the assay on K-562 leukemia it was 98.6%; in the assay with MALME-3M melanoma it was 121%; in the assay on MDA-MB-231 breast it was 93.7%; with RXF 393 renal, 108%. Besides, the growth in the assay on SF-268 CNS was 104%; with SF-295 CNS, 110%; in the assay on SF-539 CNS it was 102%; with UACC-257 melanoma, 107%.
Take `[Cl][Hg][c]1ccc2ccccc2c1`: the growth is -67.1% (active) in the assay on NCI-H23 lung; -20.6% (active) with NCI-H226 lung; -53.1% (active) with NCI-H322M lung; -79.9% (active) in the assay on HOP-62 NSCLC; -4.3% (active) in the assay on NCI-H460 lung; -95.1% (active) in the assay with NCI-H522 lung. Also, the growth is 19.6% in the assay on A549/ATCC NSCLC; -92.2% (active) in the assay on 786-0 renal; -87.4% (active) in the assay with COLO 205 colon; -22.1% (active) with DU-145 prostate; -13.1% (active) in the assay with K-562 leukemia; -69.6% (active) in the assay on MDA-MB-231 breast. In addition, the growth in the assay on RXF 393 renal is -97% (active); in the assay with SF-268 CNS it was -70.4% (active); in the assay with SF-295 CNS, 17.3%; in the assay with SF-539 CNS, -13.7% (active); in the assay on UACC-257 melanoma, -86.7% (active); in the assay on M14 melanoma it was -99.1% (active).
Consider `C/C1=C\[C@H](C)C[C@H](C)OC(=O)C[C@H](c2ccc(O)cc2)NC(=O)[C@@H](Cc2c(Br)[nH]c3ccccc23)N(C)C(=O)[C@H](C)NC(=O)[C@@H](C)C1`, for which the growth in the assay on NCI-H23 lung was -4.18% (active); with NCI-H226 lung it was -6.93% (active); in the assay on NCI-H322M lung it was 8.82% (active); with HOP-62 NSCLC it was -40.4% (active); in the assay with NCI-H460 lung, -13% (active); with NCI-H522 lung, -62.5% (active). Moreover, the growth is 3.5% (active) in the assay on A549/ATCC NSCLC; -55.9% (active) in the assay with 786-0 renal; 9.93% (active) in the assay on COLO 205 colon; -15.6% (active) in the assay on DU-145 prostate; 0.288% (active) in the assay on K-562 leukemia; -65% (active) with MALME-3M melanoma. The growth was -33.2% (active) with MDA-MB-231 breast; -49.2% (active) with RXF 393 renal; -30.3% (active) in the assay with SF-268 CNS; -61.2% (active) with SF-295 CNS; -36.8% (active) in the assay on SF-539 CNS; 0.643% (active) with UACC-257 melanoma. Besides, the growth with M14 melanoma was -71.2% (active).
